The source of these data is PubChem BioAssay AID434994 (NMMLSC, 2010).

Molecules are shown by their SMILES. The list shows a part of the results. Values without a mark were called inactive.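 Rule for the calls: active = superoxide signal below 65% of the plate average of sample wells; inactive = the rest.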

The experiment is described as follows: retest of yeast aging ROS inhibitors – cherry picked compounds, confirmation (AID 434994).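 Note: cells aged with compound for 7 days at 30 degrees C before staining; 100% equals mean DHE fluorescence of all compound wells on the plate.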 The following applies: S. cerevisiae aging, superoxide DHE fluorescence; at 10 µM; stronger effect = lower value.

Take `C[C@]12CCC3C(CC[C@H]4C[C@@H](O)CC[C@]34C)C1C[C@@H](O)[C@H]2O` (some centres not stated): the superoxide response (% of plate) was 90.6%. Take `CN1CCN(C(=S)SCC(=O)Nc2ccc(Cl)cc2C(=O)c2ccccc2)CC1`: the superoxide response (% of plate) was 111%.
